Results reported in PubChem BioAssay (NCI).
The panel holds about 83,000 compounds, 20% with a hit somewhere; the sample as a whole holds those more often.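 How to read the values: 0–100, growth inhibition (40 = 60% inhibited); 0, no net growth; -100 to 0, cell death (-40 = 40% of starting cells died; -100 = all dead).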 Values without a mark were called inactive. Activity calls are given as the source filed them. How the source made its calls: active means growth percent below 10; inactive means the rest.

Legend:
Assay in all cases: NCI-60 one-dose screen, 48 h (100 = growth as untreated, 0 = no growth, -100 = all killed)
Settings in all cases: 10 µM unless noted
DU-145 prostate = tested on: DU-145 prostate
K-562 leukemia = tested on: K-562 leukemia
MALME-3M melanoma = tested on: MALME-3M melanoma
MDA-MB-231 breast = tested on: MDA-MB-231 breast
RXF 393 renal = tested on: RXF 393 renal
SF-268 CNS = tested on: SF-268 CNS
SF-295 CNS = tested on: SF-295 CNS
SF-539 CNS = tested on: SF-539 CNS
UACC-257 melanoma = tested on: UACC-257 melanoma
M14 melanoma = tested on: M14 melanoma
HCT-15 colon = tested on: HCT-15 colon
HT29 colon = tested on: HT29 colon
SNB-75 CNS = tested on: SNB-75 CNS
SNB-19 CNS = tested on: SNB-19 CNS
U251 CNS = tested on: U251 CNS
PC-3 prostate = tested on: PC-3 prostate
SK-MEL-5 melanoma = tested on: SK-MEL-5 melanoma
UACC-62 melanoma = tested on: UACC-62 melanoma
LOX IMVI melanoma = tested on: LOX IMVI melanoma
SK-MEL-28 melanoma = tested on: SK-MEL-28 melanoma

CCNc1cc2c(cc1Br)-c1ccccc1C2=O
growth (DU-145 prostate): 97.7%
growth (K-562 leukemia): 102%
growth (MALME-3M melanoma): 92.8%
growth (MDA-MB-231 breast): 73.2%
growth (RXF 393 renal): 105%
growth (SF-268 CNS): 90%
growth (SF-295 CNS): 106%
growth (SF-539 CNS): 103%
growth (UACC-257 melanoma): 93.4%
growth (M14 melanoma): 107%
growth (HCT-15 colon): 77.6%
growth (HT29 colon): 97.4%
growth (SNB-75 CNS): 78.1%
growth (SNB-19 CNS): 96%
growth (U251 CNS): 96.3%
growth (PC-3 prostate): 81.4%
growth (SK-MEL-5 melanoma): 95.2%
growth (UACC-62 melanoma): 86.9%
growth (LOX IMVI melanoma): 88.1%
growth (SK-MEL-28 melanoma): 114%

O=C(CCCSc1nc(-c2ccccc2)cc(-c2ccccc2)n1)NO
growth (DU-145 prostate): 13.3%
growth (K-562 leukemia): 6.51% (active)
growth (MALME-3M melanoma): 7.62% (active)
growth (MDA-MB-231 breast): 19.8%
growth (RXF 393 renal): -21.7% (active)
growth (SF-268 CNS): 0.164% (active)
growth (SF-295 CNS): 4.39% (active)
growth (SF-539 CNS): 6.64% (active)
growth (UACC-257 melanoma): -2.82% (active)
growth (M14 melanoma): 5.46% (active)
growth (HCT-15 colon): 20.4%
growth (HT29 colon): 2.72% (active)
growth (SNB-75 CNS): 9.8% (active)
growth (SNB-19 CNS): 21.6%
growth (U251 CNS): -13.2% (active)
growth (PC-3 prostate): 26.2%
growth (SK-MEL-5 melanoma): -17.3% (active)
growth (UACC-62 melanoma): -20.9% (active)
growth (LOX IMVI melanoma): -25.3% (active)
growth (SK-MEL-28 melanoma): 26%

CNc1cc(C(=O)O)nc(NC)n1
growth (DU-145 prostate): 103%
growth (K-562 leukemia): 101%
growth (MALME-3M melanoma): 95.6%
growth (MDA-MB-231 breast): 93.1%
growth (RXF 393 renal): 96%
growth (SF-268 CNS): 100%
growth (SF-295 CNS): 100%
growth (SF-539 CNS): 94.6%
growth (UACC-257 melanoma): 94.4%
growth (M14 melanoma): 92.7%
growth (HCT-15 colon): 96.4%
growth (HT29 colon): 104%
growth (SNB-75 CNS): 90.9%
growth (SNB-19 CNS): 92.5%
growth (U251 CNS): 99.8%
growth (PC-3 prostate): 94.9%
growth (SK-MEL-5 melanoma): 96.7%
growth (UACC-62 melanoma): 97.8%
growth (LOX IMVI melanoma): 99.8%
growth (SK-MEL-28 melanoma): 92.7%

C=C(C)[C@@H]1CC[C@]2(C(=O)N3CCN(C)CC3)CC[C@]3(C)[C@H](CC[C@@H]4[C@@]5(C)C/C(=C/c6ccncc6)[C@H](O)C(C)(C)[C@@H]5CC[C@]43C)[C@@H]12
growth (DU-145 prostate): -12.4% [100 µM] (active)
growth (K-562 leukemia): -13.4% [100 µM] (active)
growth (MALME-3M melanoma): -55.1% [100 µM] (active)
growth (MDA-MB-231 breast): -48.5% [100 µM] (active)
growth (RXF 393 renal): -88.5% [100 µM] (active)
growth (SF-268 CNS): 4.1% [100 µM] (active)
growth (SF-295 CNS): -53.6% [100 µM] (active)
growth (SF-539 CNS): -72% [100 µM] (active)
growth (UACC-257 melanoma): -31.2% [100 µM] (active)
growth (M14 melanoma): -13.6% [100 µM] (active)
growth (HCT-15 colon): -28.6% [100 µM] (active)
growth (HT29 colon): -65.8% [100 µM] (active)
growth (SNB-75 CNS): 4.76% [100 µM] (active)
growth (SNB-19 CNS): 14.4% [100 µM]
growth (U251 CNS): -70.5% [100 µM] (active)
growth (PC-3 prostate): -20.2% [100 µM] (active)
growth (SK-MEL-5 melanoma): -82.4% [100 µM] (active)
growth (UACC-62 melanoma): -56% [100 µM] (active)
growth (LOX IMVI melanoma): -77.3% [100 µM] (active)
growth (SK-MEL-28 melanoma): -54.3% [100 µM] (active)

O=C1CC(C(F)(F)F)Cc2nc3ccc(Br)cc3cc21 (stereo not given)
growth (DU-145 prostate): 102%
growth (K-562 leukemia): 79.1%
growth (MALME-3M melanoma): 84.1%
growth (MDA-MB-231 breast): 82.4%
growth (RXF 393 renal): 91.1%
growth (SF-268 CNS): 88.4%
growth (SF-295 CNS): 90.2%
growth (SF-539 CNS): 93.9%
growth (UACC-257 melanoma): 106%
growth (M14 melanoma): 90.7%
growth (HCT-15 colon): 89.9%
growth (HT29 colon): 98.2%
growth (SNB-75 CNS): 78.5%
growth (SNB-19 CNS): 92%
growth (U251 CNS): 92.2%
growth (PC-3 prostate): 82%
growth (SK-MEL-5 melanoma): 92.6%
growth (UACC-62 melanoma): 81.1%
growth (LOX IMVI melanoma): 91.1%
growth (SK-MEL-28 melanoma): 96.5%

CCOc1ccc2sc(NS(=O)(=O)c3ccc(N)cc3)nc2c1
growth (DU-145 prostate): 119%
growth (K-562 leukemia): 103%
growth (MALME-3M melanoma): 118%
growth (MDA-MB-231 breast): 106%
growth (RXF 393 renal): 104%
growth (SF-268 CNS): 110%
growth (SF-295 CNS): 109%
growth (SF-539 CNS): 99.5%
growth (UACC-257 melanoma): 111%
growth (M14 melanoma): 109%
growth (HCT-15 colon): 107%
growth (HT29 colon): 109%
growth (SNB-75 CNS): 98.2%
growth (SNB-19 CNS): 103%
growth (U251 CNS): 99.5%
growth (PC-3 prostate): 119%
growth (SK-MEL-5 melanoma): 106%
growth (UACC-62 melanoma): 93%
growth (LOX IMVI melanoma): 105%
growth (SK-MEL-28 melanoma): 117%

COc1ncc(-c2ccc3nc(N)n(-c4ccccc4C(F)(F)F)c(=O)c3c2)cc1S(=O)(=O)Nc1ccc(F)cc1F
growth (DU-145 prostate): 32.3%
growth (K-562 leukemia): 61.5%
growth (MALME-3M melanoma): 76.2%
growth (MDA-MB-231 breast): -11% (active)
growth (RXF 393 renal): 10.6%
growth (SF-268 CNS): 46.1%
growth (SF-295 CNS): 33.4%
growth (SF-539 CNS): 6.32% (active)
growth (UACC-257 melanoma): 82.5%
growth (M14 melanoma): 8.91% (active)
growth (HCT-15 colon): 29.4%
growth (HT29 colon): 10.8%
growth (SNB-75 CNS): 28.2%
growth (SNB-19 CNS): 76.1%
growth (U251 CNS): 28.2%
growth (PC-3 prostate): 39%
growth (SK-MEL-5 melanoma): -48.9% (active)
growth (UACC-62 melanoma): 68.8%
growth (LOX IMVI melanoma): -52.2% (active)
growth (SK-MEL-28 melanoma): 53.9%
